Results published in the supplement of paper PMC8866396.
Counter-ions that a name gives are not always drawn. ± gives the standard deviation of the averaged measurements.

The molecules below were run on IL-6-GFP PC-9GR (assay: cell viability (CCK-8 OD) relative to DMSO control (fraction of control); higher = more viable cells). Conditions: compound concentration: 10 uM; treatment time: 48 h.
Outline: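 PC-9 and PC-9GR lung cancer cells overexpressing IL-6-GFP from a lentiviral construct were plated at 3000 cells/well in 96-well plates. Each compound from a purchased 510-compound library was added at a final 10 μM for 48 h, with a parallel plate set used for GFP imaging. Viability was measured by CCK-8 absorbance and expressed as each well's optical density divided by the vehicle (DMSO) control well, from two independent replicates.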

Row | SMILES | cell viability
1 | C=CC(=O)Nc1cc(Nc2nccc(-c3cn(C)c4ccccc34)n2)c(OC)cc1N(C)CCN(C)C.CS(=O)(=O)O [Osimertinib mesylate] | 0.206 ± 0.046
2 | CC(C)c1nc(CN(C)C(=O)NC(CCN2CCOCC2)C(=O)NC(CCC(Cc2ccccc2)NC(=O)OCc2cncs2)Cc2ccccc2)cs1 (centres undefined) [Cobicistat (GS-9350)] | 0.989 ± 0.11
3 | O=C(O)COC(=O)Cc1ccccc1Nc1c(Cl)cccc1Cl [Aceclofenac] | 1.29 ± 0.4
4 | CCC(C)C(=O)OC1CC(O)C=C2C=CC(C)C(CCC(O)CC(O)CC(=O)O)C21 (centres undefined) [Pravastatin] | 1.48 ± 0.39
5 | Cc1cn(-c2cc(NC(=O)c3ccc(C)c(Nc4nccc(-c5cccnc5)n4)c3)cc(C(F)(F)F)c2)cn1 [Nilotinib (AMN-107)] | 1.22 ± 0.089
6 | O=C(Oc1ccccc1C(=O)O)c1ccccc1O [Sasapyrine] | 0.988 ± 0.067
7 | O=C(O)c1ccccc1OP(=O)(O)O [Fosfosal] | 0.943 ± 0.088
8 | CNC(=O)c1c(C)oc2cc(Oc3ncnc4cc(OC)c(OC)cc34)ccc12 [Fruquintinib] | 1.04 ± 0.12
9 | Cc1cc(S(=O)(=O)[O-])c2c(C)ccc(C(C)C)cc1-2.[Na+] [Sodium gualenate] | 1.45 ± 0.46
10 | O=C(O)C1CSCN1 (centres undefined) [Timonacic] | 1.19 ± 0.24
11 | CCCCCOC(=O)Nc1nc(=O)n(C2OC(C)C(O)C2O)cc1F (centres undefined) [Capecitabine] | 0.655 ± 0.029
12 | C/C=C(/C)C(=O)OC1C(OC(C)=O)C2(CO)C(O)CC3(C)C(=CCC4C5(C)CCC(OC6OC(C(=O)O)C(OC7OC(CO)C(O)C(O)C7O)C(O)C6OC6OC(CO)C(O)C(O)C6O)C(C)(CO)C5CCC43C)C2CC1(C)C (centres undefined) [Escin] | 0.999 ± 0.079
13 | CN(C)N=Nc1[nH]cnc1C(N)=O [Dacarbazine] | 0.95 ± 0.14
14 | CC1=C(/C=C/C(C)=C/C=C/C(C)=C/C(=O)Nc2ccc(O)cc2)C(C)(C)CCC1 [Fenretinide] | 0.47 ± 0.12
15 | CC(C)(O)c1ccccc1CCC(SCC1(CC(=O)O)CC1)c1cccc(/C=C/c2ccc3ccc(Cl)cc3n2)c1 (centres undefined) [Montelukast] | 1.11 ± 0.26
16 | CC(C)OC(=O)CCC/C=C\CC1C(O)CC(O)C1CCC(O)CCc1ccccc1 (centres undefined) [Latanoprost] | 0.776 ± 0.15
17 | CC(=O)Nc1ccccc1 [Acetanilide] | 1.31 ± 0.19
18 | COc1cc2nccc(Oc3ccc(NC(=O)C4(C(=O)Nc5ccc(F)cc5)CC4)cc3)c2cc1OC | 0.886 ± 0.23
19 | CC1CC2C3CC(F)C4=CC(=O)C=CC4(C)C3(F)C(O)CC2(C)C1(OC(=O)c1ccco1)C(=O)SCF (centres undefined) [fluticasone furoate] | 0.711 ± 0.089
20 | CC1CC2C3CC(F)C4=CC(=O)C=CC4(C)C3(F)C(O)CC2(C)C1(O)C(=O)CO (centres undefined) [Diflorasone] | 0.825 ± 0.11

Row | SMILES | cell viability
21 | Cc1cccc(N(C)C(=S)Oc2ccc3ccccc3c2)c1 [Tolnaftate] | 1.38 ± 0.047
22 | CC1CC2C3CCC4=CC(=O)C=CC4(C)C3(F)C(O)CC2(C)C1(O)C(=O)COP(=O)([O-])[O-].[Na+].[Na+] (centres undefined) [Dexamethasone Sodium Phosphate] | 1.22 ± 0.16
23 | CCCC(=O)OC1(C(=O)CO)CCC2C3CCC4=CC(=O)CCC4(C)C3C(O)CC21C (centres undefined) [Hydrocortisone butyrate] | 0.857 ± 0.11
24 | CN1CCC(=C2c3ccccc3CCc3cccnc32)CC1.O=C(O)/C=C\C(=O)O.O=C(O)/C=C\C(=O)O [Azatadine dimaleate] | 0.981 ± 0.12
25 | CC(C)C(=O)OCC(=O)C12OC(C3CCCCC3)OC1CC1C3CCC4=CC(=O)C=CC4(C)C3C(O)CC12C (centres undefined) [Ciclesonide] | 0.855 ± 0.11
26 | CC(=O)OC12COC1CC(O)C1(C)C(=O)C(O)C3=C(C)C(OC(=O)C(O)C(NC(=O)OC(C)(C)C)c4ccccc4)CC(O)(C(OC(=O)c4ccccc4)C21)C3(C)C.O.O.O (centres undefined) [Docetaxel Trihydrate] | 0.528 ± 0.15
27 | O=C(O)CCCN1CCC(OC(c2ccc(Cl)cc2)c2ccccn2)CC1 (centres undefined) [Bepotastine] | 0.797 ± 0.031
28 | Cc1ccc(Cl)c(Nc2ccccc2C(=O)[O][Na])c1Cl [Meclofenamate Sodium] | 0.983 ± 0.054
29 | Nc1nc(=O)c2c([nH]1)NCC(CNc1ccc(C(=O)NC(CCC(=O)[O-])C(=O)[O-])cc1)N2C=O.O.O.O.O.O.[Ca+2] (centres undefined) [Leucovorin Calcium Pentahydrate] | 1.25 ± 0.17
30 | COc1ccc2cc1Oc1ccc(cc1)CC1c3c(cc4c(c3Oc3cc5c(cc3OC)CCN(C)C5C2)OCO4)CCN1C (centres undefined) [Cepharanthine] | 0.8242 ± 0.0069
31 | S=P(N1CC1)(N1CC1)N1CC1 [Thiotepa] | 1.02 ± 0.074
32 | CC1CCN(C(=O)CC#N)CC1N(C)c1ncnc2[nH]ccc12.O=C(O)CC(O)(CC(=O)O)C(=O)O (centres undefined) | 1.2 ± 0.23
33 | Cc1cnc(NC(=O)C2=C(O)c3ccccc3S(=O)(=O)N2C)s1 [Meloxicam] | 1.2096 ± 0.0007
34 | O=c1ccc2cc3ccoc3cc2o1 [Psoralen] | 0.808 ± 0.11
35 | COc1cc2nccc(Oc3ccc(NC(=O)NC4CC4)c(Cl)c3)c2cc1C(N)=O [Lenvatinib (E7080)] | 1.11 ± 0.064
36 | CC/C(=C(\c1ccccc1)c1ccc(OCCN(C)C)cc1)c1ccccc1.O=C(O)CC(O)(CC(=O)O)C(=O)O [Tamoxifen] | 1.2165 ± 0.0005
37 | NC(CCC(=O)NC(CS)C(=O)NCC(=O)O)C(=O)O (centres undefined) [Glutathione] | 1.06 ± 0.11
38 | CC(C)CC(NC(=O)CNC(=O)c1cc(Cl)ccc1Cl)B1OC(=O)CC(CC(=O)O)(C(=O)O)O1 (centres undefined) [Ixazomib Citrate (MLN9708)] | 0.316 ± 0.3
39 | CC1(C(=O)O)CCC2(C)CCC3(C)C(=CC(=O)C4C5(C)CCC(OC6OC(C(=O)O)C(O)C(O)C6OC6OC(C(=O)O)C(O)C(O)C6O)C(C)(C)C5CCC43C)C2C1.N.N (centres undefined) [Diammonium Glycyrrhizinate] | 1.11 ± 0.22
